This passage reports composite z-score and z-score results from PubChem BioAssay.

Molecules are shown by their SMILES. Activity calls are given as the source filed them. Unless noted, the rule behind the calls is not given here.

The nature of test [1]: compounds binding Alexa647 anti-His antibody – biochemical, small-molecule microarray, 635 nm fluorescence, artefact control for SMM control protein annotation, primary screen (AID 1128).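 Note: score merges feature fluorescence with signal-to-noise for each printed compound spot.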 As to conditions: higher = more signal.
In test [2] the test system is Human papillomavirus type 1a E7 protein (residues 1-88). The test can be described thus: HPV1a E7 small-molecule binders, primary screen, biochemical, small-molecule microarray, residues 1-88, 635 nm (AID 1129). The settings on record: small-molecule microarray binding, fluorescence 635 nm; higher = more signal.
The target of test [3] is Focal adhesion kinase 1 (Homo sapiens) (UniProt Q05397). The test can be described thus: PTK2 protein binding on printed compound slides – biochemical, small-molecule microarray, 635/667 nm fluorescence, BSA, DTT, primary screen (AID 1130).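 Note: composite of spot emission at 667 nm and signal to noise over triplicate slides.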 The settings on record: 635 nm fluorescence, higher = more signal.
Focal adhesion kinase 1 (Homo sapiens), sequence (Q05397 whole entry, looked up): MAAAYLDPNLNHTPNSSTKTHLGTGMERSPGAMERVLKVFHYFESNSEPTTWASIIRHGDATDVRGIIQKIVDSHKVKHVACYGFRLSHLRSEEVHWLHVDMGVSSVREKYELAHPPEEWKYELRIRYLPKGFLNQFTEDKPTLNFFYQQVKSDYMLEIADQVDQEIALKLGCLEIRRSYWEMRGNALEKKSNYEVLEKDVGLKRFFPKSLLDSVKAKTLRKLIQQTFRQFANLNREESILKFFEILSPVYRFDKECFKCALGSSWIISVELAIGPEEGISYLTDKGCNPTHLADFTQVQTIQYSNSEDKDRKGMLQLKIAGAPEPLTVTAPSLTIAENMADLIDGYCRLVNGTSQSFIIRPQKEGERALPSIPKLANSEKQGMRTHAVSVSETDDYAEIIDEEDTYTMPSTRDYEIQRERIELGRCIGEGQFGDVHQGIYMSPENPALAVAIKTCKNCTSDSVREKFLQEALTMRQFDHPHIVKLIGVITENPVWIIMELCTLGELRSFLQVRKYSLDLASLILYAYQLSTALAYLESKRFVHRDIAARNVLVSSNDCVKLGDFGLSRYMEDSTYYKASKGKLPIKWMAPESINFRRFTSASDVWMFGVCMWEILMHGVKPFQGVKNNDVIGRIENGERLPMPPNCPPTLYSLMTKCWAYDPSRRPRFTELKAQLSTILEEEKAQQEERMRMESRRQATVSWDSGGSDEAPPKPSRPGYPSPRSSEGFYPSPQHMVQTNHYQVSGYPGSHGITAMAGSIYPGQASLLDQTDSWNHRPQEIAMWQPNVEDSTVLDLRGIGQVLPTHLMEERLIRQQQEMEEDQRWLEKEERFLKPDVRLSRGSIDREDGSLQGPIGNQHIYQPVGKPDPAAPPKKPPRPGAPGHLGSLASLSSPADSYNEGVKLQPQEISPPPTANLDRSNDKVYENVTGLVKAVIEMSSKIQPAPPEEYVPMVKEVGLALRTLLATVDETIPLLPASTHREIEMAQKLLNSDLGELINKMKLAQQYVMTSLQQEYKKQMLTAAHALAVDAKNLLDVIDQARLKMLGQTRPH
The test system of test [4] is Fibrinogen (Alexa647-labelled). As to the kind of experiment: Alexa647-fibrinogen binding to printed small molecules – biochemical, small-molecule microarray, 635/667 nm fluorescence, artefact control for SMM control-protein annotation, profiling panel (AID 1131).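 Note: z-score merges 667 nm fluorescence with per-spot signal-to-noise over triplicate slides.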 The settings on record: fibrinogen-A647 binding fluorescence, higher = more signal.
Test [5] addresses Follistatin (Homo sapiens) (UniProt P19883). The test can be described thus: FST protein binding to printed compounds – biochemical, small-molecule microarray, 635/667 nm fluorescence, primary screen (AID 1132). The settings on record: 635 nm fluorescence, higher = more signal.
In test [6] the target is Fibroblast growth factor 2 (Homo sapiens) (UniProt P09038). The test can be described thus: basic fibroblast growth factor binding to printed compounds – biochemical, small-molecule microarray, 635/667 nm fluorescence, primary screen (AID 1133). As to conditions: FGF2, fluorescence 635/667, higher = more signal.
Fibroblast growth factor 2 (Homo sapiens), sequence (P09038 whole entry, looked up): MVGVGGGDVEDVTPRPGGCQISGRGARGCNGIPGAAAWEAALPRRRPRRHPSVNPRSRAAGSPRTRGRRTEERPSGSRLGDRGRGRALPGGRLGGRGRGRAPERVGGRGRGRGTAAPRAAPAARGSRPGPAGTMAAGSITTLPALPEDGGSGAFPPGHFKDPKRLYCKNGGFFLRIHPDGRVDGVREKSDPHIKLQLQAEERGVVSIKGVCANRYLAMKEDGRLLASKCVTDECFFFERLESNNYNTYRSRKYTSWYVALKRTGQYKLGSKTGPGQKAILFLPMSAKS
A short description of test [7]: JC-1 mitochondrial potential readout, lung cancer cells – cell-based, A549, JC-1 fluorescence, basal, 24 h, 100 nL, profiling panel (AID 1138).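 Note: A549 lung adenocarcinoma cells under basal conditions with no added stimulus; test concentration not given here.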 As to conditions: higher = more signal.
Test [8] concerns Lefty1. The test can be described thus: Lefty1 protein binding to printed compounds – biochemical, small-molecule microarray, 635/667 nm fluorescence, primary screen (AID 1139). As to conditions: fluorescence 635/667, higher = more signal.
Test [9] relates to wheat germ agglutinin (Triticum aestivum), Alexa647-labelled. As to the kind of experiment: Alexa647-WGA lectin binding to printed small molecules – biochemical, small-molecule microarray, 635/667 nm fluorescence, artefact control for SMM control-protein annotation, profiling panel (AID 1140).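 Note: score merges 667 nm feature emission with signal to noise over triplicate slides.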 As to conditions: WGA-A647 binding, 635 nm fluorescence, higher = more signal.
Test [10] concerns the target Luciferin 4-monooxygenase (Photinus pyralis) (UniProt P08659). As to the kind of experiment: inhibition of purified Photinus pyralis luciferase – biochemical, luminescence, purified enzyme, 2006 set, primary screen (AID 1141).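 Note: cell-free assay with purified firefly luciferase at 100 ng per well in PBS; test concentration not given here.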 As to conditions: purified firefly luciferase, SteadyGlo luminescence, 30 min; higher = more signal, called active from +8 up or from −8 down.
Test [11] concerns Wnt5a (protein binding on small-molecule microarray). As to the kind of experiment: small molecules binding Wnt5a protein – biophysical, small-molecule microarray, 635/667 nm fluorescence, primary screen (AID 1142).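 Note: fluorescence read at 667 nm with signal to noise per printed feature.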 The settings on record: 635 nm fluorescence, higher = more signal.
A short description of test [12]: ATP-based viability of Huh7 replicon cells – cell-based, CellTiter-Glo luminescence, basal, 48 h, cytotoxicity control for HCV replication inhibitor project, primary screen (AID 1143).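 Note: Huh7 hepatoma cells carrying a hepatitis C replication reporter with no stimulus; test concentration not given here.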 The settings on record: higher = more signal, called active from +8 up or from −8 down.
The nature of test [13]: Pseudomonas biofilm growth suppression – PAO1 strain, BacTiter-Glo luminescence, LB-PBS, primary screen (AID 1144). The settings on record: P. aeruginosa PAO1 biofilm, 12 h, higher = more signal.
The nature of test [14]: basal CRE-LacZ reporter activity in PC12 – cell-based, unstimulated, primary screen (AID 1145). The settings on record: no forskolin, luminescence, 4.5 h, higher = more signal, called active from +8 up or from −8 down.
A short description of test [15]: forskolin-driven CRE-LacZ activity in PC12 – cell-based, CRE-LacZ reporter, forskolin-stimulated, primary screen (AID 1146).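 Note: PC12 cells with 6xCRE LacZ reporter stimulated by forskolin 10 µM; beta-galactosidase reporter signal reflecting CREB driven transcription.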 The settings on record: luminescence, 4.5 h, higher = more signal, called active from +8 up or from −8 down.
Test [16] concerns the target Streptavidin (Streptomyces avidinii) (UniProt P22629). The test can be described thus: compounds binding control protein streptavidin – biophysical, small-molecule microarray, 635/667 nm fluorescence, artefact control for SMM compound annotation, primary screen (AID 1147).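 Note: signal reflects streptavidin binding to arrayed compounds as a control protein.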 As to conditions: higher = more signal.
Test [17] can be described thus: probe aInhba binding on compound microarray – biochemical, small-molecule microarray, 635/667 nm fluorescence, primary screen (AID 1148).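 Note: score merges 667nm spot fluorescence with signal-to-noise for antibody binding to printed compounds.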 As to conditions: higher = more signal.
Test [18] concerns the target Torsin-1A (Homo sapiens) (UniProt O14656). As to the kind of experiment: TOR1A wild-type binding on microarray – cell lysate, small-molecule microarray, lysate, 635/667 nm, primary screen (AID 1149). The settings on record: COS7 hTOR1A-WT lysate, 635 nm fluorescence, higher = more signal.
Test [19] has the same target. The test can be described thus: torsin A mutant lysate binding on microarrays – cell lysate, small-molecule microarray, COS7 lysate, 635/667 nm fluorescence, primary screen (AID 1150).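 Note: score pools 667 nm emission and signal to noise measuring lysate protein binding.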 As to conditions: COS7 hTOR1A mutant lysate, 635 nm fluorescence, higher = more signal.
In test [20] the test system is Sonic hedgehog protein (Shh). As to the kind of experiment: Sonic hedgehog microarray binding compounds – biochemical, small-molecule microarray, 635/667 nm fluorescence, primary screen (AID 1151).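 Note: Shh protein binding to compounds spotted on small-molecule microarray slides; score combines spot fluorescence intensity with signal-to-noise across triplicate slides.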 As to conditions: 635 nm fluorescence, higher = more signal.

Luciferin 4-monooxygenase (Photinus pyralis), sequence (P08659 whole entry, looked up): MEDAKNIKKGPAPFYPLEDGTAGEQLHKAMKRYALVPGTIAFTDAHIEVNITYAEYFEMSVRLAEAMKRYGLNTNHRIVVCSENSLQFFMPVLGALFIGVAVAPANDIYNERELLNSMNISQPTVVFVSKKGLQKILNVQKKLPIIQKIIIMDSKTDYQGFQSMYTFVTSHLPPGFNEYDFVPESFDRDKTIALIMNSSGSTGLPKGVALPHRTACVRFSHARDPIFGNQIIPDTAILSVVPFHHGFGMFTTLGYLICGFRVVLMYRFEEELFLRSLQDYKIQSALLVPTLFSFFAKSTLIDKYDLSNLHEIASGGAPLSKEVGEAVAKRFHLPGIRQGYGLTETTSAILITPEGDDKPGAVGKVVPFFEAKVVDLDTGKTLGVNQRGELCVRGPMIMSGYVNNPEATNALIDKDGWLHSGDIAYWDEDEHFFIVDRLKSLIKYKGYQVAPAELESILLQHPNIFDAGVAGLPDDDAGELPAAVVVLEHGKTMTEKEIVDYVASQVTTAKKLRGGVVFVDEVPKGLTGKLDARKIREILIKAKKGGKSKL
Streptavidin (Streptomyces avidinii), sequence (P22629 whole entry, looked up): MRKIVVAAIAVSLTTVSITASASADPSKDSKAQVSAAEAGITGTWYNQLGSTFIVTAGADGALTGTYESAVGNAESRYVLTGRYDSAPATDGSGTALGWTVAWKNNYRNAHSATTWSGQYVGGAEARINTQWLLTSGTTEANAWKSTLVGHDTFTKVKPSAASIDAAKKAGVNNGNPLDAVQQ
Follistatin (Homo sapiens), sequence (P19883 whole entry, looked up): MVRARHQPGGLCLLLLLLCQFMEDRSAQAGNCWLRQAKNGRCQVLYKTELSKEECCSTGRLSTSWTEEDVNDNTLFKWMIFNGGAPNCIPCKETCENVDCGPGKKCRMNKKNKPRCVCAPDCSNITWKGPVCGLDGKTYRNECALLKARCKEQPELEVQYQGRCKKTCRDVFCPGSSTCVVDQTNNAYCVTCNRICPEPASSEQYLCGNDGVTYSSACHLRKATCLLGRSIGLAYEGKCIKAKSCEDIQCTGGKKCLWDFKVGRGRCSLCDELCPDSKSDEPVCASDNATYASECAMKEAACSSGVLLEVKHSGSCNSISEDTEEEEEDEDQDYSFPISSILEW
Torsin-1A (Homo sapiens), sequence (O14656 whole entry, looked up): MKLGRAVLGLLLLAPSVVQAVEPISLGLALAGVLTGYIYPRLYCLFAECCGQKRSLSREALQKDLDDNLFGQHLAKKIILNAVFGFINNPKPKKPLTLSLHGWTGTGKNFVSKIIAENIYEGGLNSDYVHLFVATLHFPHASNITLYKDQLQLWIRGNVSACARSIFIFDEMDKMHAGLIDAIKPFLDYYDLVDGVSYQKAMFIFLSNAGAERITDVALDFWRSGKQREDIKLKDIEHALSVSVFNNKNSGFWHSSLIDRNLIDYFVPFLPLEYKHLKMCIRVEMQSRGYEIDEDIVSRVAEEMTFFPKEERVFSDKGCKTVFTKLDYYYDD

With `COC(=O)[C@]1(Cc2ccccc2N=[N+]=[N-])N=C(c2ccc(OCCCO)cc2)O[C@@H]1c1ccccc1CN=[N+]=[N-]`, the composite z-score in test [1] amounted to 0.335; in [2] it was 1.12; in [3], 2.02; in [4] it was 0.206; in [5], 1.07; in test [6] it was 1.38. Further, the composite z-score turned out to be 0.182 in test [8]; 0.0031 in test [9]; 0.65 in test [11]; 0.127 in test [16]; 0.122 in test [17]; 1.12 in test [18]. For the same compound, the composite z-score in test [19] stood at 0.085; in test [20], 0.754. Further, the z-score in test [7] was -0.199; in test [10], -0.232 (inactive); in [12], -3.74 (inactive); in test [13], -0.923 (inactive); in test [14], -0.137 (inactive); in test [15], 0.0992 (inactive).

As to `C[C@]1(C(=O)NCC(F)(F)F)c2ccccc2C(=O)N(Cc2cc(C(F)(F)F)cc(C(F)(F)F)c2)[C@H]1c1ccc(CO)cc1`, the composite z-score in test [1] was 0.0266; in test [2], 0.416; in test [3], 0.0715; in [4], 0.412; in test [5], -0.0478; in test [6], 0.292. For the same compound, the composite z-score in [8] is -0.541; in test [9] it was -0.174; in [11], -0.127; in [16], -0.7; in test [17] it was -0.0963; in test [18], -0.469. For the same compound, the composite z-score was -0.34 in test [19] and -0.21 in test [20]. In addition, the z-score in [7] was 1.23; in test [10], -1.17 (inactive); in test [12] it was -0.286 (inactive); in test [13], 0.878 (inactive); in test [14], 0.324 (inactive); in test [15] it was 0.0167 (inactive).

In the case of `C=CCNC(=O)[C@@H]1[C@H]2C(=O)O[C@H](c3ccccc3)[C@H](c3ccccc3)N2[C@H](c2ccc(O)cc2)[C@@]12C(=O)N(C(=O)OCCOC)c1ccc(C#CCC(C(=O)OC)C(=O)OC)cc12`, the composite z-score came out at 1.06 in test [1]; 1.19 in test [2]; 0.214 in test [3]; 0.271 in [4]; 1.13 in [5]; 0.722 in [6]. The composite z-score came to 0.719 in [8]; 0.94 in [9]; 0.259 in test [11]; 0.0198 in test [16]; 0.0074 in [17]; 0.586 in test [18]. For the same compound, the figures for the composite z-score in test [19] and in test [20] were 1.3 and 1.37, respectively. The z-score was 0.556 in test [7]; 0.367 (inactive) in test [10]; -3.02 (inactive) in [12]; 0.132 (inactive) in [13]; -0.438 (inactive) in [14]; 0.416 (inactive) in test [15].

In the case of `Cc1ccc(S(=O)(=O)N2[C@@H](c3ccccc3)C(C(=O)O)=CC[C@H]2c2ccc(F)cc2)cc1`, the composite z-score in test [1] was 0.686; in [2] it was 1.29; in test [3] it was 0.779; in test [4] it was 1.13; in test [5], 0.164; in [6], -1.34. Moreover, the composite z-score in test [8] came out at 1.36; in [9], 1.05; in test [11], 0.148; in [16], 1.4; in test [17] it was 0.0403; in test [18], 1.33. Further, the composite z-score in test [19] was found to be 1.64; in test [20] it was 0.193. For the same compound, the z-score in test [7] was -0.679; in [10], 2.52 (inactive); in [12] it was -1.85 (inactive); in test [13], -0.8 (inactive); in test [14] it was -0.676 (inactive); in [15] it was 0.398 (inactive).

For the compound `CO[C@H]1O[C@H](CO)[C@@H](OC(=O)Nc2cccc(F)c2)[C@H](OC(=O)c2cc3ccccc3[nH]2)[C@H]1OC(=O)c1cc2ccccc2[nH]1`, the composite z-score is -0.371 in test [1]; -0.486 in test [2]; 0.23 in test [3]; 0.836 in test [4]; 0.498 in test [5]; -0.234 in [6]. Besides, the composite z-score is 0.379 in test [8]; 0.513 in [9]; -0.363 in test [11]; -0.256 in test [16]; -0.128 in test [17]; -0.536 in [18]. Further, the values for the composite z-score in test [19] and in test [20] were -0.18 and -0.111, respectively. Besides, the z-score in test [7] was -0.68; in test [10], -0.635 (inactive); in [12], -3.31 (inactive); in test [13], -1.02 (inactive); in test [14], 1.03 (inactive); in [15] it was -0.679 (inactive).
